# Results taken from PubChem BioAssay AID1851 (National Center for Advancing Translational Sciences (NCATS), 2009).
# The campaign covered roughly 16,000 compounds. About 2,600 (16%) were called active. Another 20% or so got no clear call; they are omitted. Calls come from the whole dose curve; as a rule, active = well fitted curve in the direction sought with a large enough effect; inconclusive = small, poorly fitted or top-dose-only effect, or effect the other way; inactive = no such curve, though single readings can be large or run the other way. Not all results are given here. Square brackets hold non-standard residues; d marks the D form. Peptide text beside a SMILES is read from it.
# Target: Cytochrome P450 2D6 (Homo sapiens) (UniProt P10635)
# Sequence (P10635 whole entry, looked up): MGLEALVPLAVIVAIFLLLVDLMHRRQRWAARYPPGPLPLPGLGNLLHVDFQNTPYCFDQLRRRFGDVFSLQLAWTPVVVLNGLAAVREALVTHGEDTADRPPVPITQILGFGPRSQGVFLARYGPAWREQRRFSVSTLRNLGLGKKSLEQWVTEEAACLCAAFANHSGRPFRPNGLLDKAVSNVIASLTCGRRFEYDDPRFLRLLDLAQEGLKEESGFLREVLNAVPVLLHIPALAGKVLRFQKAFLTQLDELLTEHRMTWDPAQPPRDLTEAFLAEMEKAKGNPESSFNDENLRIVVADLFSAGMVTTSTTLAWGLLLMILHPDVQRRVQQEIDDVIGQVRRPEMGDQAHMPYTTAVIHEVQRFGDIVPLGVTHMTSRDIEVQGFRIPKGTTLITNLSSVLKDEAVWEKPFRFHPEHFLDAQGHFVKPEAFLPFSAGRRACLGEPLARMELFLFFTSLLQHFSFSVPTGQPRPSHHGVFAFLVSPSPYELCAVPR
# Experiment: Cytochrome panel assay with activity outcomes
# Settings: recombinant CYP, pro-luciferin dealkylation, luminescence, p450-cyp2d6; series mostly up to 57.1 µM; activity, negative = inhibition: at the top concentration
# % is set by controls: 0 for no effect and ±100 for the full control effect.
Compound,"activity, negative = inhibition",AC50
CC(C)[C@H](CO)Nc1nc(Nc2ccc(C(=O)O)c(Cl)c2)c2ncn(C(C)C)c2n1,2.31% (inactive),
Cc1nc2cnc(N(C)C)nc2n(Cc2ccc(F)cc2)c1=O,-8.58% (inactive),
S=c1[nH]nc(C2CCCCC2)n1/N=C/c1cccs1,,2.24 µM (active)
O=[n+]1c2c(n([O-])c3cc(F)c(F)cc31)CCCC2,3.89% (inactive),
COCc1nnc(NC(=O)CSc2ccc(C)cc2)s1,-19.3% (inactive),
CCOC(=O)C1=NNC2(c3ccc(Cl)cc3)C(=O)N(c3cc(C)cc(C)c3)C(=O)C12 (stereo not given),-3.78% (inactive),
O=c1nc2ccccc2c2n1C[C@H](CN1CCN(c3ccccc3)CC1)N2,-11.1% (inactive),
O=C1C2C3C=CC(CC3)C2C(=O)N1/N=C/c1ccccc1O (stereo not given),18.7% (inactive),
COc1ccc(NC(=O)c2ccc(-c3ccc(-c4noc(C)n4)cc3C)cc2)cc1OCCN(C)C,,12.6 µM (active)
CC1(C)CC2(CC(c3cccs3)c3cc(Cl)c(O)cc3O2)NC(=S)N1 (stereo not given),-28.9% (inactive),
CCCS(=O)(=O)N1CCCC(C(=O)N2CCN(c3ccccc3)CC2)C1 (stereo not given),-9.13% (inactive),
COc1ccc(Br)cc1C(=O)Nc1ccc(Cc2ccncc2)cc1,,0.0398 µM (active)
COc1ccc(C(=O)/C=C2/c3ccccc3CC(C)(C)N2C)cc1,,0.282 µM (active)
CC(=O)OC[C@@H]1O[C@H](C/C=N\OC[C@@H](C)[C@H](OCc2ccccc2)C(C)C)C=C[C@@H]1OC(C)=O,-1.74% [at 11.4 µM] (inactive),
COc1cc(OC)c2nc(C)c3c(c2c1)N(c1ccc(O)cc1)CC3,,3.16 µM (active)
CC1=NN(c2ccc(C)cc2C)C(=O)C1C(c1ccccc1)C1C(=O)N(c2ccc(C)cc2C)N=C1C (stereo not given),-4.48% (inactive),
C=CCn1c(SCC(=O)NC2CCCCC2)nnc1C1CCCCC1,-0.906% (inactive),
O=C(N/C(=C\c1cccnc1)C(=O)N1CCOCC1)c1cccc(Br)c1,5.99% (inactive),
O=C(O)CC/C=C\CC[C@H]1[C@@H](N2CCCCC2)[C@@H](O)C[C@@H]1OCc1ccc(-c2ccccc2)cc1,10.6% (inactive),
O=C(O)COc1ccc(-c2nccc(-c3cccs3)n2)cc1,-18.2% (inactive),
CCC(=O)N1CCn2c1nc1ccccc12,3.08% (inactive),
C[C@H]1[C@H](C)OC(=O)C[C@H](O)C[C@H](O)C[C@H](O)CC[C@H](O)[C@H](O)CC(=O)C[C@H](O)[C@H](C(=O)O)[C@H](O)C[C@H](O[C@@H]2O[C@@H](C)[C@H](O)[C@@H](N)[C@@H]2O)C=CC=CC=CC=CCCC=CC=C[C@@](C)(O)[C@H]1O,-1.84% [at 11.4 µM] (inactive),
COc1ccc(C2N=C(N)N=C(N)N2c2ccccc2OC)cc1OC (stereo not given),,7.08 µM (active)
N#CC1=C(N)OC2=C(CC/C2=C\c2ccccc2)C1c1ccccc1 (stereo not given),-7.69% (inactive),
N#CCCn1c(=O)c(CCc2ccccc2)nc2cnc(OCc3ccccc3)nc21,-3.72% (inactive),

Compound,"activity, negative = inhibition",AC50
COc1ccc2c(c1OC)C(=O)OC2[C@H]1c2c(cc3c(c2OC)OCO3)CCN1C (stereo not given in full),,10 µM (active)
Cn1c(=O)c2[nH]c([C@@H]3CC(=O)C[C@H](c4nc5c([nH]4)c(=O)n(C)c(=O)n5C)N3)nc2n(C)c1=O,-10.1% [at 11.4 µM] (inactive),
CC1Cc2ccccc2N1C(=O)C1CCCCN1S(=O)(=O)c1ccccc1 (stereo not given),-9.53% (inactive),
CSc1n[nH]c(-c2sccc2OCc2ccc(C)cc2)n1,-27.3% (inactive),
NCCS(=O)O,7.44% (inactive),
COC(=O)[C@@H]1C[C@H]1[C@@H](NC(=O)c1cnccn1)c1ccccc1,,inactive
CC[C@@H](c1ccccc1)n1c(=O)n2n(c1=O)[C@H]1[C@H](O)[C@H]3O[C@@H]3/C(=N/OC/C=C(\C)CCC=C(C)C)[C@@H]1CC2,3.1% [at 11.4 µM] (inactive),
COc1cccc(Cn2c(=O)cnc3cnc(OC)nc32)c1,-20.5% (inactive),
O=C(N/N=C/c1ccc([N+](=O)[O-])s1)c1ccccc1Br,-20.2% (inactive),
COc1ccc(CC(=O)O/N=C(\N)Cc2ccc(OC)cc2)cc1,3% (inactive),
CC(C)CCN1CC(C(=O)N2CCN(c3ccc(F)cc3)CC2)CC1=O (stereo not given),-1.61% (inactive),
N#CCCn1c(=O)c(-c2cccs2)nc2cnc(Nc3ccccc3)nc21,8.86% (inactive),
Cc1ccc2nc(Nc3nc(-c4ccccc4)cc(=O)[nH]3)nc(C)c2c1,-24.8% (inactive),
COc1ccc(C2/C(=C(/O)c3ccc(Cl)cc3)C(=O)C(=O)N2CCN2CCOCC2)c(OC)c1 (stereo not given),-38.4% (inactive),
NCC(=O)N[C@H](CO)C(=O)O (H-Gly-[dS]-OH),6.25% [at 11.4 µM] (inactive),
CCOc1ccc(/C(O)=C2\C(=O)C(=O)N(CCOCCO)C2c2ccccc2OC)cc1 (stereo not given),-1.52% (inactive),
CCOC(=O)c1c(NC(=S)NC(=O)c2cnn(CC)c2)sc2c1CCC(C)C2 (stereo not given),-14.5% (inactive),
O=C(Oc1ccccc1)N1CCC2(CC1)CCN(c1cccc(-c3ccccc3)c1)CC2,-1.29% (inactive),
C#CCCCO/N=C1/C[C@@H](O)[C@@H](O)[C@@H]2[C@@H]3C(=O)N(C[C@@H]4CCCO4)C(=O)[C@H]3CC[C@H]12,-7.06% [at 11.4 µM] (inactive),
COc1ccc(-n2c(CNC(=O)c3ccc(S(=O)(=O)N4CCCC4)cc3)n[nH]c2=S)cc1,-4.46% (inactive),
CN(c1ccc(C(=O)NCc2ccccn2)cc1)S(C)(=O)=O,0.808% (inactive),
CCC(C)n1nnc2c(=O)oc3ccccc3c21 (stereo not given),9.18% (inactive),
O=C1C2C3C=CC([C@@H]2C(=O)N1C1CCCCC1)[C@H]1C(=O)N(C2CCCCC2)C(=O)C31 (stereo not given in full),-12.1% (inactive),
Cc1ccnc(NCn2nnc3ccccc32)c1,-14.9% (inactive),
Cn1c(=O)cc(SCC(=O)NCCN2CCN(c3ccccc3F)CC2)c2cc(Cl)ccc21,,14.1 µM (active)

Compound,"activity, negative = inhibition",AC50
COc1ccccc1NC(=O)N1CCCC1C(=O)NCc1ccc2c(c1)OCO2 (stereo not given),,14.1 µM (active)
Cn1c(CN2CCCC2)nc2cc(NC(=O)C3CCCCC3)ccc21,-1.37% (inactive),
CCC(NC(=O)Nc1cc(OC)c(OC)c(OC)c1)(C(F)(F)F)C(F)(F)F,-29.8% (inactive),
CC1CN(C(=O)CN2C(=O)NC3(CCCCCC3)C2=O)CC(C)O1 (stereo not given),-5.42% (inactive),
Cc1ccc(-n2cc(C(=O)c3ccc4ccccc4c3O)cn2)cc1,-1.3% (inactive),
Cc1cc(C)cc(Oc2nn[nH]n2)c1,2.45% (inactive),
CN(C)CC(O)COc1ccc(C(C)(C)c2ccc(OCC(O)CN(C)C)cc2)cc1 (stereo not given),-11.1% (inactive),
CCOC(=O)N1CCN(C(=O)c2ccc3c(=O)n(-c4ccc(OC)cc4)c(=S)[nH]c3c2)CC1,-7% (inactive),
Cc1ccc(-n2c(C)nnc2SCC(=O)N2CCc3ccccc3C2)cc1C,0.438% (inactive),
COc1ccccc1CNC(=O)CCCn1c(=O)c2ccccc2n(CC(=O)NC2CCCC2)c1=O,-29.3% (inactive),
CCCNC(=O)OC[C@@H]1O[C@H](CCO/N=C2\c3cc(OC)ccc3O[C@H](c3cccc(OC)c3)[C@H]2O)C=C[C@@H]1Oc1ccc(OC)cc1,-1.45% [at 11.4 µM] (inactive),
Cc1cc(C)c(NC(=O)CS(=O)CC(=O)NCCCc2ccccc2)c(C)c1 (stereo not given),-8.29% (inactive),
CSc1nnc(-c2ccc(Cl)cc2Cl)o1,-5.62% (inactive),
Cc1ccccc1CN1CCN(CC(=O)NCCCN2CCN(c3ccc(F)cc3)CC2)C1=O,,6.31 µM (active)
COCOc1cc(OC)ccc1C(=O)/C=C\c1ccc2c(c1)OCO2,,3.98 µM (active)
Cc1cc(NC(=O)CSc2nc3ccsc3c(=O)n2Cc2ccccn2)n[nH]1,-20.4% (inactive),
CCOc1cc(NC(=S)NCC2CCCO2)c(OCC)cc1NC(=O)c1cccc(C)c1 (stereo not given),-16.3% (inactive),
O=C1C(Cc2ccccc2)NC(=S)N1c1ccccc1 (stereo not given),6.7% (inactive),
NC(=S)Nc1cc2ccccc2c2ccccc12,,28.2 µM (active)
CN(Cc1ccco1)c1cc(-c2ccc3c(c2)OCO3)ncn1,,12.6 µM (active)
CN1CCN(Cc2nc3cccc4c3c([n+]2[O-])-c2ccccc2-4)CC1,-3.37% [at 11.4 µM] (inactive),
COc1cc(C2C(C#N)=C(N)OC3=C2C(=O)CCC3)c([N+](=O)[O-])cc1OC (stereo not given),-13.7% (inactive),
COc1ccc2nc(NC(=O)CSc3nnc(C)s3)sc2c1,-7.57% (inactive),
CCOc1cc2[nH]c(=S)n(CCCC(=O)NCc3ccco3)c(=O)c2cc1OCC,18.8% (inactive),
O=c1[nH]c(=O)n(Cc2ccco2)c2c1C(C(F)(F)F)(C(F)(F)F)N=C(CCC1CCCCC1)N2,-3.9% (inactive),

Compound,"activity, negative = inhibition",AC50
O=C(O)c1cccnc1C(=O)O,8.44% (inactive),
CC(C)Nc1nc(NC(C)(C)C)nc(Oc2ccc(=O)n(-c3ccccc3)n2)n1,-18.2% (inactive),
CCCCNS(=O)(=O)c1ccc(OC)c(Cl)c1Cl,-2.36% (inactive),
CCCCNC(=O)C1C2C=CC3(CN(Cc4ccccc4Cl)C(=O)C13)O2 (stereo not given),-5.2% (inactive),
C[N+]1(CCC[N+]2(C)C[C@H]3[C@H](C2)[C@H]2C=C[C@@H]3CC2)CCOCC1 (stereo not given in full),-2.37% [at 11.4 µM] (inactive),
CCCN1CCC(=NNC(=O)c2ccc(Br)o2)CC1,,7.08 µM (active)
COc1cc(C(=O)N2CCN(C(=O)c3ccccc3)CC2)cc(OC)c1OC,-0.531% (inactive),
Nc1ccc(C(=O)N/N=C/c2ccccc2)cc1,7.05% (inactive),
CO[C@H]1COC(=O)C/C=C\[C@@H](C)[C@H](OC)COC(=O)[C@H]2CCCN2C(=O)C/C=C\[C@@H]1C,18.5% [at 11.4 µM] (inactive),
Clc1ccc(COC(Cn2ccnc2)c2ccc(Cl)cc2Cl)c(Cl)c1 (stereo not given),,1 µM (active)
O=C(NCc1ccccn1)C1CC(c2ccc(Cl)c(Cl)c2)=NO1 (stereo not given),-12.1% (inactive),
Cc1ccc(C(=O)NCC2CCCO2)cc1N1CCCC1=O (stereo not given),-3.42% (inactive),
O=C(Oc1ccccc1N1C(=O)C2CCCCC2C1=O)c1ccccc1 (stereo not given),-2.61% (inactive),
CN(Cc1ccco1)c1ncnc2ccc(-c3ccc4c(c3)OCO4)cc12,,1.58 µM (active)
Cc1ccc2c(c1)N(CCC(=O)NCC1CCCO1)C(=O)CO2 (stereo not given),-13.4% (inactive),
CN1CCN(C(=O)c2ccc(COc3ccc(C(C)(C)C)cc3)o2)CC1,,4.47 µM (active)
CC(=O)N1CCC2(CC1)CN(Cc1ccccc1)C2,-16.9% (inactive),
FC(F)(F)c1ccccc1-c1ccc2ncnc(NC3CCNCC3)c2c1,-19.2% (inactive),
COc1cccc([C@H]2Oc3ccc(OC)cc3/C(=N\O[C@@H]3O[C@H](COC(C)=O)[C@H](OC(C)=O)[C@H](OC(C)=O)[C@H]3OC(C)=O)[C@@H]2O)c1,,3.16 µM (active)
CS(=O)(=O)Nc1cccc(-c2nc(N3CCOCC3)c3ccccc3n2)c1,-11.6% (inactive),
C/C(=N/O)c1ccc2cc(Br)c3ccccc3c2c1,,0.0251 µM (active)
O=S(=O)(NCc1cc(-c2ccccc2Cl)no1)c1ccc(Cl)cc1,,12.6 µM (active)
CCCOc1ccc(C(=O)NNC(=S)NC(=O)CC)cc1,-9.37% (inactive),
CNc1c2c(nn1C)CCCC2,-19.9% (inactive),
NC(=NCCCCCCN=C(N)/N=C(\N)Nc1ccc(Cl)cc1)/N=C(\N)Nc1ccc(Cl)cc1,,7.94 µM (active)
